# From PubChem BioAssay
# hcDAF-12 act – H. contortus DAF-12 nuclear receptor activators, primary screen, cell-based, luminescence, HEK293, lit1-tk-luc reporter; HEK293 hcDAF-12 lit1-tk-luc reporter; 0% DMSO, 100% Δ7-dafachronic acid; activation, % at 6.8 µM; 1.4% of 370,000 active;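 active means activation above the mean of all tested compounds plus 3 SD, cut at about 5.5% in these data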;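 further: 100% = response to 3 µM Δ7-dafachronic acid high control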
# DAX1 inh-1 – DAX1 (NR0B1) inhibitors, primary screen, cell-based, HEK293, Gal4-DAX1, luciferase luminescence | Nuclear receptor subfamily 0 group B member 1 (Homo sapiens), P51843 | HEK293 Gal4-DAX1 luciferase reporter | inhibition, % at 6.75 µM | 0.99% of 340,000 active | AID 504766, 2011;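 active means inhibition above the mean over all tested compounds plus 3 SD, cut at about 4.2% in these data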;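 further: 0% = DAX1-transfected cells with DMSO and 100% = empty-vector control cells with DMSO; inhibition shows as a rise in luminescence from relieved DAX1 repression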
# Target sequence (P51843 207-470 limits assumed): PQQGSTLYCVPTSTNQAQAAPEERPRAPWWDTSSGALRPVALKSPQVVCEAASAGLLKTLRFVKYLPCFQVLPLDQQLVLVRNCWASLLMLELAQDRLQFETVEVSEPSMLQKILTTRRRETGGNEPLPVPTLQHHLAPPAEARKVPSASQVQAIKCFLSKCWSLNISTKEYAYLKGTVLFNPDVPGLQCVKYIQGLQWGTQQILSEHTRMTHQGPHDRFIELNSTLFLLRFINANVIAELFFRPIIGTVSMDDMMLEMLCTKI
# hgDAF-12 ag – H. glycines DAF-12 receptor agonists, primary screen, cell-based, luminescence, HEK293, GAL4 fusion, UAS-luciferase. activation, % at 6.8 µM. 1.8% of 370,000 active. HEK293 GAL4-hgDAF12 UAS-luciferase reporter, agonist luminescence; normalized to butyrate control. AID 687014, 2013;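 active means activation above a cutoff set at the mean of all screened compounds plus 3 SD, cut at about 10% in these data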;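 further: 0% = DMSO wells and 100% = sodium butyrate wells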
# DAX1 inh-2 – DAX1 (NR0B1) inhibitors on StAR promoter, primary screen, cell-based, luminescence, SF-1 (NR5A1), full-length DAX-1; 1.1% of 370,000 active; inhibition, % at 6.8 µM; HEK293T StAR-luciferase reporter, SF-1/DAX-1 repression relief;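 active means inhibition above the mean over all tested compounds plus 3 SD, cut at about 3.6% in these data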;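 further: 0% = DAX-1 cells with DMSO and 100% = cells lacking DAX-1 with DMSO; higher inhibition means more luminescence from relief of DAX-1 repression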
# ssDAF12 agonist – S. stercoralis DAF-12 nuclear receptor activators, primary screen, cell-based, luminescence, HEK293, GRIP1 co-expression, lit1-tk-luc; Nuclear hormone receptor DAF-12 (Strongyloides stercoralis); HEK293 ssDAF-12/GRIP1 lit1-tk-luc reporter; % of 3 µM dafachronic acid response; activation, % at 6.8 µM; 1% of 370,000 active;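 active means activation above the mean over all tested compounds plus 3 SD, cut at about 0.9% in these data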;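 further: 0% = DMSO-only wells and 100% = 3 µM delta7-dafachronic acid wells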
# An asterisk follows results filed as active; . = no result shown. In the library only some 4.1% were active in any assay of this set; here they are far more common.
SMILES,hcDAF-12 act,DAX1 inh-1,hgDAF-12 ag,DAX1 inh-2,ssDAF12 agonist
CN(C)c1ccc(/C=N\Nc2ccccn2)cc1,4,6.2*,9,2,0
COc1ccc(C(=O)Nc2nccs2)cc1,3,5.7*,10,2,0
Cc1ccnc(NC(=O)Nc2ccc3c(c2)OCO3)c1,2,2,12*,3,-1
O=C(NCCc1c[nH]c2ccccc12)C(=O)NCC1OCCCN1S(=O)(=O)c1ccc(F)cc1 (stereo unspecified),-1,-1,-4,-1,-1
Cc1ccc(COc2ccc3c(c2)OCO3)cc1,1,1,10,1,0
COc1ccc2[nH]c3c(c2c1)CCN[C@]31C(=O)N(c2ccccc2)c2ccccc21,-3,.,1,-1,-1
O=C(COc1nncc2ccccc12)Nc1c(F)c(F)c(F)c(F)c1F,-2,0,-1,-1,-2
O=S1(=O)C=CCN1Cc1cn(Cc2ccc(C(F)(F)F)cc2)nn1,-2,.,1,0,-1
O=C(CSc1ccsc1[N+](=O)[O-])NCc1ccccc1,6.5*,1,10,1,0.9*
Cc1ccc(NC(=O)c2cc(=O)[nH]c3ccccc23)cc1,1,0,0,0,-1
Cn1c2c(c(=O)n(C)c1=O)C(c1ccccc1Cl)CC(=O)N2 (stereo unspecified),5.8*,1,-2,0,-1
CC(C)n1nnnc1C1(C)Cn2nccc2C(=O)N1Cc1cccc(C(F)(F)F)c1 (stereo unspecified),-2,.,5,0,-1
C[C@@H]1OCN(C)[C@H]2C[C@H]3c4[nH]c5cccc(-c6ccc7c(c6)OCO7)c5c4CCN3C[C@@H]12,1,.,-1,-1,-1
COc1ccc(C(=O)CSc2nnc(-c3ccccc3)n2-c2ccc(Cl)cc2)cc1,-1,.,2,-1,-1
S=C(Nc1ccccc1Cl)N1CCC(c2ccccc2)C1 (stereo unspecified),2,4.6*,11*,2,-1
CCOC(=O)C(=O)N1CCC(C(=O)NC2CCCc3ccccc32)CC1 (stereo unspecified),0,.,1,0,-1
N=C1SC(CC(=O)Nc2ccccc2[N+](=O)[O-])C(=O)N1c1ccccc1 (stereo unspecified),0,-1,-2,0,1.6*
CN(C)[C@@H]1CCN(c2ccc3c(c2)O[C@H]2CCN(C2)S3(=O)=O)C1,0,.,8,-1,0
O=C(O)c1cccc(-c2noc(-c3cccc(Cl)c3)n2)c1,4,-2,13*,2,0
Cc1ccc(NC(=O)N2CC(C)OC(C)C2)cc1[N+](=O)[O-] (stereo unspecified),2,.,4,0,0
COCc1ccc(C(=O)N(C)CC2CCCN(CCc3ccc(OC)cc3)C2)o1 (stereo unspecified),2,0,10,4.5*,0
Cn1c(NC2=NC3(CCCC3)C3=C(CCCC3=O)N2)nc2ccccc21,0,.,1,.,-1
CC(=O)c1sc(NC(=O)c2cccs2)nc1C,-1,2,2,0,-1
Clc1ccc(-n2nnnc2CN2CCOCC2)cc1,0,6.0*,-1,-1,-1
CC(=O)O[C@H]1CC[C@@]2(C)C(CCC3C2CC[C@]2(C)OC(=O)CCC32)C1 (stereo partly specified),-1,5.0*,0,1,-1
SMILES,hcDAF-12 act,DAX1 inh-1,hgDAF-12 ag,DAX1 inh-2,ssDAF12 agonist
COc1ccc(S(=O)(=O)N2CCN(CC(=O)c3c(N)n(C)c(=O)n(C)c3=O)CC2)cc1OC,-1,5.2*,3,-1,-1
CCOc1ccc(NC(=O)c2ccccc2O)cc1,5,-1,12*,3,0
O=C(CCl)Nc1ccc(N=Nc2ccccc2)cc1,3,2,5,-1,0
COc1ccc(-c2cc(-c3cc(OC)ccc3O)[nH]n2)cc1,5,3,13*,1,0
Cc1ccccc1Cn1cc(COC(=O)NCCc2ccccc2)nn1,-2,.,1,0,-2
CC(=O)c1ccccc1OCCOc1ncnc2sccc12,2,0,11*,1,-2
CC(=O)c1cccc(NC(=O)Nc2ccc3c(c2)CCC3)c1,-1,0,4,1,0
O=C1/C(=C/c2ccco2)CCc2ccccc21,6.2*,1,9,1,-1
CN(c1ccc(OCC(=O)OCC(=O)NC2CCCC2)cc1)S(=O)(=O)c1ccc2ccccc2c1,3,0,1,1,1.2*
CC(C)(C)C1=CC(CC(N)=O)(C(C)(C)C)OC1=O (stereo unspecified),-1,.,0,1,-1
CC1=NN(c2nc(-c3ccccc3)cs2)C(=O)C1N=Nc1ccccc1 (stereo unspecified),2,-1,-2,-1,-2
COc1ccccc1C(=O)NC(C)C(c1cccs1)N1CCOCC1 (stereo unspecified),2,1,3,0,1.7*
O=C(Nc1ccccn1)c1cccc(S(=O)(=O)N2CCCc3ccccc32)c1,-1,-1,1,-2,-1
CCCCC(=O)OCc1nc2ccccc2s1,4,2,3,0,0
C=CCCC1CN(CC=C)S(=O)(=O)c2c(F)cccc2O1 (stereo unspecified),0,.,-3,0,-1
O=C(Nc1cccc([N+](=O)[O-])c1)Nc1cccc([N+](=O)[O-])c1,-2,0,0,-1,-2
Cc1cc(-c2nnc(CCC(=O)N3CCN(Cc4cccc(F)c4)CC3)o2)c(C)o1,0,6.3*,-1,0,0
O=C(Nc1ccc2ncccc2c1)c1ccccc1,-3,-1,0,0,-1
Cc1cc(=O)[nH]c(=S)n1-c1ccccc1,2,0,9,2,0.9*
CN(C)CC(=O)N[C@@H]1C[C@@H]2O[C@@H](CO)CC[C@@H]2O[C@@H]1CCc1ccc(C2=CCCCC2)cc1,0,.,-1,1,-1
COc1ccccc1CCc1nnc(CCC(=O)N(C)Cc2cccc3cnccc23)o1,1,1,11*,1,-1
Brc1ccc(-c2csc(-c3c[nH]c4ccccc34)n2)cc1,4,2,7,1,0
O=C1CCc2cccc(O)c2N1,0,4.9*,0,-1,-1
